Data: PubChem BioAssay AID1159580 (chemical genetic matrix, 2015)
Where “and” joins values, the source holds several entries; their conditions need not be identical. Equal entries are not always repeated. Out of some 5,500 compounds screened, about 2,000 (36%) were called active. Inconclusive results (about 18%) are left out. No stated cut-off is given here; in the data, active means normalized growth mostly below about 0.91 (no sharp cut-off); inconclusive means no clear call, values can overlap the other calls; inactive means mostly above about 0.92. Some of the results follow.

Test: chemical genetic growth profiling, strain panel (AID 1159580);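 further: tested at 20 µM; growth read once vehicle control cultures reached saturation at 30 °C; 1 = growth at the plate median or of vehicle wells; lower values mean less growth of the strain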
Conditions: S. cerevisiae deletion strains, growth OD

Measured: normalized growth

CC1(C)CC2C1CCC1(C)OC1CCC2(C)O (centres undefined)
inactive: locus YAL013W, strain DEP1, active compounds read low 1.02 | locus YAL021C, strain ccr4, active compounds read low 1.01 | locus YAL026C, strain drs2, active compounds read low 1.05 | locus YAL030W, strain snc1, active compounds read low 1.03 | locus YBL061C, strain skt5, active compounds read low 1.04 | locus YBR009C, strain hhf1, active compounds read low 1.06 | locus YBR021W, strain FUR4, active compounds read low 1.01 | locus YBR023C, strain chs3, active compounds read low 1.05 | locus YBR171W, strain sec66, active compounds read low 1.06 | locus YBR229C, strain ROT2, active compounds read low 1 | locus YBR231C, strain swc5, active compounds read low 1.04 | locus YBR279W, strain paf1, active compounds read low 1.03 | locus YCL011C, strain gbp2, active compounds read low 1.04 | locus YCL016C, strain dcc1, active compounds read low 1.03 | locus YCL029C, strain bik1, active compounds read low 1.03 | locus YCL061C, strain MRC1, active compounds read low 1.04 | locus YCL069W, strain vba3, active compounds read low 1.04 | locus YCR088W, strain abp1, active compounds read low 1.04 | locus YDL005C, strain med2, active compounds read low 1.03 | locus YDL035C, strain GPR1, active compounds read low 1.03 | locus YDL040C, strain nat1, active compounds read low 1.03 | locus YDL074C, strain BRE1, active compounds read low 1.07 | locus YDL101C, strain DUN1, active compounds read low 1.03 | locus YDL185W, strain tfp1, active compounds read low 1.01 | locus YDL192W, strain arf1, active compounds read low 1.03 | locus YDR001C, strain nth1, active compounds read low 1.03 | locus YDR069C, strain doa4, active compounds read low 1.06 | locus YDR101C, strain arx1, active compounds read low 0.987 | locus YDR137W, strain rgp1, active compounds read low 1.07 | locus YDR159W, strain sac3, active compounds read low 1.11 | locus YDR162C, strain NBP2, active compounds read low 1.06 | locus YDR195W, strain ref2 1.01 | locus YDR297W, strain sur2, active compounds read low 1.05 | locus YDR318W, strain mcm21, active compounds read low 1.04 | locus YDR334W, strain swr1, active compounds read low 1.04 | locus YDR335W, strain msn5, active compounds read low 1.04 | locus YDR388W, active compounds read low 1.02 | locus YDR392W, strain spt3, active compounds read low 1.01 | locus YDR502C, strain sam2, active compounds read low 1.06 | locus YEL003W, strain gim4, active compounds read low 1.04 | locus YEL037C, strain rad23, active compounds read low 1.03 | locus YEL061C, strain CIN8 (second series), active compounds read low 1.03 | locus YEL061C, strain CIN8, active compounds read low 1.02 | locus YER015W, strain faa2, active compounds read low 1.04 | locus YER016W, strain bim1, active compounds read low 1.04 | locus YER110C, active compounds read low 1.01 | locus YER111C, strain swi4, active compounds read low 1.03 | locus YER155C, strain BEM2 (second series), active compounds read low 1.07 | locus YER155C, strain BEM2, active compounds read low 1.03 | locus YER167W, strain BCK2, active compounds read low 1.01 | locus YFR010W, strain ubp6, active compounds read low 1.05 | locus YGL078C, strain dbp3, active compounds read low 1.02 | locus YGL086W, strain mad1, active compounds read low 1.02 | locus YGL167C, strain pmr1, active compounds read low 1.03 | locus YGL173C, strain kem1, active compounds read low 1.06 | locus YGL227W, strain vid30, active compounds read low 1.03 | locus YGL240W, strain doc1, active compounds read low 1.04 | locus YGL248W, strain PDE1, active compounds read low 1.05 | locus YGL253W, strain hxk2, active compounds read low 1.07 | locus YGR135W, strain pre9, active compounds read low 1.04 | locus YGR252W, strain gcn5, active compounds read low 1.17 | locus YHR013C, strain ard1, active compounds read low 1.05 | locus YHR027C, strain rpn1, active compounds read low 1.06 | locus YHR030C, strain SLT2, active compounds read low 1.02 | locus YHR079C, strain IRE1 (second series), active compounds read low 1.01 | locus YHR079C, strain IRE1, active compounds read low 1.04 | locus YHR094C, strain hxt1, active compounds read low 1.01 | locus YHR129C, strain ARP1, active compounds read low 1.02 | locus YHR142W, strain chs7, active compounds read low 1.06 | locus YHR200W, strain rpn10, active compounds read low 1.04 | locus YIL066C, strain RNR3, active compounds read low 1.02 | locus YIL073C, strain SPO22, active compounds read low 1.12 | locus YIL125W, strain kgd1, active compounds read low 1.01 | locus YIR030C, strain dcg1, active compounds read low 1.01 | locus YJL092W, strain hpr5, active compounds read low 1.04 | locus YJL095W, strain BCK1 (second series), active compounds read low 1.03 | locus YJL095W, strain BCK1, active compounds read low 1.08 and 1.04 | locus YJL115W, strain asf1, active compounds read low 1.04 | locus YJL129C, strain trk1, active compounds read low 1.08 | locus YJL134W, strain LCB3, active compounds read low 1.02 | locus YJL154C, strain vps35, active compounds read low 1.03 | locus YJL164C, strain tpk1, active compounds read low 1.04 | locus YJL166W, strain qcr8, active compounds read low 1.05 | locus YJL168C, strain set2, active compounds read low 1.02 | locus YJL187C, strain SWE1 (second series), active compounds read low 1.06 | locus YJL187C, strain SWE1, active compounds read low 1.05 | locus YJR043C, strain POL32, active compounds read low 1.04 | locus YJR066W, strain TOR1, active compounds read low 0.961 | locus YKL009W, strain mrt4, active compounds read low 1.01 | locus YKL068W, active compounds read low 1 | locus YKL085W, strain MDH1 (second series), active compounds read low 1 | locus YKL085W, strain MDH1, active compounds read low 1 | locus YKL160W, strain elf1, active compounds read low 1.02 | locus YKR001C, strain vps1, active compounds read low 1.1 | locus YKR026C, strain gcn3, active compounds read low 1.04 | locus YKR091W, strain srl3, active compounds read low 1.02 | locus YLL001W, strain dnm1, active compounds read low 1.01 | locus YLL026W, active compounds read low 1.04 | locus YLL041C, strain sdh2, active compounds read low 1.03 | locus YLR027C, strain aat2, active compounds read low 1.05 | locus YLR039C, strain RIC1, active compounds read low 1.2 | locus YLR058C, strain SHM2, active compounds read low 1.05 | locus YLR102C, strain apc9, active compounds read low 1.01 | locus YLR113W, strain HOG1, active compounds read low 1.03 | locus YLR221C, strain rsa3, active compounds read low 1.07 | locus YLR258W, strain gsy2, active compounds read low 1.05 | locus YLR262C, strain YPT6 (second series), active compounds read low 1.06 | locus YLR268W, strain sec22, active compounds read low 1.04 | locus YLR320W, strain mms22, active compounds read low 1.07 | locus YLR342W, strain FKS1 (second series), active compounds read low 1.09 | locus YLR342W, strain FKS1, active compounds read low 1.05 | locus YLR357W, strain rsc2, active compounds read low 1.07 | locus YLR370C, strain arc18, active compounds read low 1.04 | locus YLR371W, strain rom2, active compounds read low 0.999 | locus YLR384C, strain iki3, active compounds read low 1.05 | locus YLR418C, strain cdc73, active compounds read low 1.11 | locus YML016C, strain PPZ1, active compounds read low 1.01 | locus YML032C, strain rad52, active compounds read low 1.04 | locus YML120C, strain ndi1, active compounds read low 1.03 | locus YML124C, strain tub3, active compounds read low 0.999 | locus YMR058W, strain fet3, active compounds read low 1.05 | locus YMR078C, strain ctf18, active compounds read low 1.01 | locus YMR125W, strain sto1, active compounds read low 1.05 | locus YMR129W, active compounds read low 1.02 | locus YMR205C, strain PFK2, active compounds read low 1.06 | locus YMR223W, strain ubp8, active compounds read low 1.05 | locus YMR231W, strain pep5, active compounds read low 1.04 | locus YMR263W, strain SAP30, active compounds read low 1.02 | locus YMR307W, strain GAS1, active compounds read low 1.1 | locus YNL067W, strain RPL9B, active compounds read low 1.03 | locus YNL071W, strain lat1, active compounds read low 1.04 | locus YNL128W, strain TEP1, active compounds read low 1.04 | locus YNL153C, strain GIM3, active compounds read low 1.05 | locus YNL183C, strain NPR1, active compounds read low 0.975 | locus YNL209W, strain ssb2, active compounds read low 1.03 | locus YNL233W, strain BNI4, active compounds read low 1.07 | locus YNL248C, strain rpa49, active compounds read low 1.05 | locus YNL250W, strain rad50, active compounds read low 1.04 | locus YNL271C, strain bni1, active compounds read low 1.03 | locus YNL298W, strain CLA4, active compounds read low 1.01 | locus YNL307C, strain MCK1, active compounds read low 1.01 | locus YNL322C, strain KRE1 (second series), active compounds read low 1.04 | locus YNL322C, strain KRE1, active compounds read low 1.02 | locus YNR049C, strain mso1, active compounds read low 1.04 | locus YNR052C, strain pop2, active compounds read low 1.03 | locus YOL006C, strain TOP1, active compounds read low 1.19 | locus YOL012C, strain htz1 1 | locus YOL147C, strain pex11, active compounds read low 1.02 | locus YOR001W, strain rrp6, active compounds read low 1.08 | locus YOR061W, strain CKA2, active compounds read low 1.02 | locus YOR069W, strain VPS5, active compounds read low 1.02 | locus YOR070C, strain gyp1, active compounds read low 1.05 | locus YOR080W, strain dia2, active compounds read low 1.03 | locus YOR083W, strain WHI5, active compounds read low 1.03 | locus YOR106W, strain vam3, active compounds read low 1.04 | locus YOR136W, strain idh2, active compounds read low 1 | locus YOR144C, strain elg1, active compounds read low 1.01 | locus YOR184W, strain ser1, active compounds read low 1.05 | locus YOR231W, strain MKK1, active compounds read low 1.05 | locus YOR265W, strain rbl2, active compounds read low 1.04 | locus YOR270C, strain vph1, active compounds read low 1.14 | locus YOR290C, strain snf2, active compounds read low 1.04 | locus YOR316C, strain cot1, active compounds read low 1 | locus YPL051W, strain arl3, active compounds read low 1.05 | locus YPL055C, strain LGE1, active compounds read low 1.06 | locus YPL078C, strain atp4, active compounds read low 1.02 | locus YPL106C, strain sse1, active compounds read low 1.02 | locus YPL240C, strain hsp82, active compounds read low 1.03 | locus YPL256C, strain CLN2, active compounds read low 1.04 | locus YPR119W, strain clb2, active compounds read low 1.02 | locus YPR141C, strain kar3, active compounds read low 0.991 | locus YPR163C, strain tif3, active compounds read low 1.04 | locus YPR167C, strain met16, active compounds read low 1 | strain wtn01, active compounds read low 1.04
